Measured potencies and affinities stand elsewhere. Activity calls are given as the source filed them.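 How the source made its calls: active means increase of the KCNQ2 potassium channel current at -35 mV by at least one tested dose; inactive means no tested dose increases that current.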
Target: Potassium voltage-gated channel subfamily KQT member 2 (Rattus norvegicus) (UniProt O88943)
Assay: retigabine-insensitive KCNQ2 potentiators, concentration-response, dose response, cell-based, retigabine-insensitive compounds (AID 2654)
Conditions: KCNQ2-CHO cells, automated patch clamp current potentiation; at 30 µM (top of the series)

Potassium voltage-gated channel subfamily KQT member 2 (Rattus norvegicus), sequence (O88943 whole entry, looked up): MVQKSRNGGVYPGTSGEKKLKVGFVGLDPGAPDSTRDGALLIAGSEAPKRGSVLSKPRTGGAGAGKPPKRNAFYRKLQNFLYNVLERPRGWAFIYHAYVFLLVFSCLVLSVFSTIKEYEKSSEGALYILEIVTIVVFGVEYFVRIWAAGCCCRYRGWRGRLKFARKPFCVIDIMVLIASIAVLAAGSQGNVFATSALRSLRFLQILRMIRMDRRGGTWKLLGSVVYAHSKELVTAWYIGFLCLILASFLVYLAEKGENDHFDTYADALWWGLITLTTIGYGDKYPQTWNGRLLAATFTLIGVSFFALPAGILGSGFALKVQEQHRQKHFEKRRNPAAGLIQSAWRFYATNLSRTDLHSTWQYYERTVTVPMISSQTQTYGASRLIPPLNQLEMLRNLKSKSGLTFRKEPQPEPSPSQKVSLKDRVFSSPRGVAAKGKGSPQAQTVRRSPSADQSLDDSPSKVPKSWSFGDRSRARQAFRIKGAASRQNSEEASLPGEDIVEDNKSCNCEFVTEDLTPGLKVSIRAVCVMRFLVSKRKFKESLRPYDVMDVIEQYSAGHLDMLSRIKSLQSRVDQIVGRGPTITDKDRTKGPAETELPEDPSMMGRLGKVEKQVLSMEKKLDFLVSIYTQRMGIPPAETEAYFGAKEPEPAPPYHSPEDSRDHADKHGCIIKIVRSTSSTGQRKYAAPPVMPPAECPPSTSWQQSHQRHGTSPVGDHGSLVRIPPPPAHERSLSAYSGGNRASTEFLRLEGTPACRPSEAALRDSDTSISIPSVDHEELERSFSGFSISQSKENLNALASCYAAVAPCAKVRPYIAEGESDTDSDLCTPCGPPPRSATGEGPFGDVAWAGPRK

**Q.** `S=C(Nc1ccc(Cl)cc1)Nc1cccnc1` was tested. Which “potentiation” value did it give?
**A.** 18.5 (inactive)

**Q.** With `Cc1cc(NC(=O)NCc2ccc(Cl)cc2Cl)cnc1Cl` as the compound, how does the “potentiation” value read?
**A.** -14.9 (inactive)

**Q.** Which “potentiation” value does the source give for `S=C(NCc1ccc(Cl)cc1Cl)Nc1cccnc1` here?
**A.** 3.56 (inactive)

**Q.** Which “potentiation” value does the source give for `COc1cccc(NC(=S)Nc2cccnc2)c1` here?
**A.** 17.9 (inactive)

**Q.** How did the “potentiation” value turn out when `COc1ccc(C)cc1NC(=O)Nc1cccnc1` was run?
**A.** 0.86 (inactive)

**Q.** For `O=C(Nc1cccc(Cl)c1)N(CC1CC1)c1cccnc1`, which “potentiation” value is on record?
**A.** -18.1 (inactive)

**Q.** How did the “potentiation” value turn out when `Cc1nc(F)ccc1NC(=O)Nc1cccc(F)c1` was run?
**A.** 13.9 (inactive)

**Q.** `COc1ccc(NC(=S)Nc2cccnc2)c(OC)c1` was tested. Which “potentiation” value did it give?
**A.** -8.41 (inactive)

**Q.** How did the “potentiation” value turn out when `Cc1cc(NC(=O)NCc2ccc(Cl)cc2Cl)cnc1Br` was run?
**A.** -3.54 (inactive)

**Q.** `O=C(Nc1cccnc1)Nc1ccc2c(c1)CCC2` was tested. Which potentiation did it give?
**A.** 103

**Q.** How did the “potentiation” value turn out when `Cc1ccc(NC(=S)Nc2cccnc2)cc1` was run?
**A.** 12.9 (inactive)

**Q.** Which “potentiation” value does the source give for `COc1ccc(Cl)cc1NC(=S)Nc1cccnc1` here?
**A.** 3.47 (inactive)

**Q.** Which “potentiation” value does the source give for `Cc1ccnc(NC(=O)Nc2cccc(F)c2)c1` here?
**A.** -0.24 (inactive)

**Q.** With `O=C(Nc1cccnc1)Nc1ccc(F)cc1F` as the compound, how does the “potentiation” value read?
**A.** 14.1 (inactive)

**Q.** How did the “potentiation” value turn out when `O=C(Nc1cccnc1)Nc1ccc(Cl)cc1Cl` was run?
**A.** 2.74 (inactive)

**Q.** For `COc1cc(NC(=S)Nc2cccnc2)cc(OC)c1`, which “potentiation” value is on record?
**A.** 4.44 (inactive)

**Q.** How did the “potentiation” value turn out when `O=C(Nc1cccnc1)Nc1ccc(Br)cc1Cl` was run?
**A.** 0.99 (inactive)

**Q.** How did the “potentiation” value turn out when `O=C(Nc1cccnc1)N(CC1CC1)c1ccccc1` was run?
**A.** -0.98 (inactive)

**Q.** With `Fc1ccc(NC(=S)Nc2cccnc2)c(F)c1` as the compound, how does the “potentiation” value read?
**A.** -38.9 (inactive)

**Q.** For `CC(CCc1ccccc1)NC(=S)Nc1cccnc1` (stereo not given), which “potentiation” value is on record?
**A.** -10.2 (inactive)

**Q.** `COc1ccccc1NC(=O)Nc1cccnc1` was tested. Which “potentiation” value did it give?
**A.** 28 (inactive)

**Q.** Which “potentiation” value does the source give for `Cc1ccc(Cl)cc1NC(=O)Nc1cccnc1` here?
**A.** -2.18 (inactive)

**Q.** For `Fc1ccc(NC(=S)Nc2cccnc2)cc1`, which “potentiation” value is on record?
**A.** 25.8 (inactive)

**Q.** For `COc1cccc(NC(=O)Nc2cccnc2)c1`, which “potentiation” value is on record?
**A.** 38.6 (inactive)

**Q.** How did the “potentiation” value turn out when `COc1ccc(NC(=O)Nc2cccnc2)c(OC)c1` was run?
**A.** -1.24 (inactive)

Source: PubChem BioAssay AID2654 (Johns Hopkins Ion Channel Center, 2010)
